The campaign covered roughly 5,500 compounds. About 2,000 (36%) were called active. Another 18% or so got no clear call; they are omitted. Cut-off read from the data, not from the text of the source: active = normalized growth mostly below about 0.91 (no sharp cut-off); inconclusive = no clear call, values can overlap the other calls; inactive = mostly above about 0.92. Some of the results follow.
Assay: chemical genetic growth profiling, strain panel (AID 1159580);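 note: tested at 20 µM; growth read once vehicle control cultures reached saturation at 30 °C; 1 = growth at the plate median or of vehicle wells; lower values mean less growth of the strain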
Conditions: growth OD

Measured: normalized growth

S=P(N1CC1)(N1CC1)N1CC1
inactive: S. cerevisiae deletion strains, locus YKL009W, strain mrt4, stronger effect = lower value 0.99 | S. cerevisiae deletion strains, locus YKL068W, stronger effect = lower value 1.01 | S. cerevisiae deletion strains, locus YKL085W, strain MDH1 (second series), stronger effect = lower value 0.997 | S. cerevisiae deletion strains, locus YKL085W, strain MDH1, stronger effect = lower value 0.997 | S. cerevisiae deletion strains, locus YKL160W, strain elf1, stronger effect = lower value 1.01 | S. cerevisiae deletion strains, locus YKL190W, strain CNB1, stronger effect = lower value 1 | S. cerevisiae deletion strains, locus YKR001C, strain vps1, stronger effect = lower value 0.994 | S. cerevisiae deletion strains, locus YKR026C, strain gcn3, stronger effect = lower value 0.976 | S. cerevisiae deletion strains, locus YKR091W, strain srl3, stronger effect = lower value 1 | S. cerevisiae deletion strains, locus YLL001W, strain dnm1, stronger effect = lower value 1 | S. cerevisiae deletion strains, locus YLL026W, stronger effect = lower value 1 | S. cerevisiae deletion strains, locus YLL041C, strain sdh2, stronger effect = lower value 1.01 | S. cerevisiae deletion strains, locus YLR027C, strain aat2, stronger effect = lower value 1.01 | S. cerevisiae deletion strains, locus YLR039C, strain RIC1, stronger effect = lower value 1.03 | S. cerevisiae deletion strains, locus YLR058C, strain SHM2, stronger effect = lower value 1.01 | S. cerevisiae deletion strains, locus YLR102C, strain apc9, stronger effect = lower value 1.01 | S. cerevisiae deletion strains, locus YLR113W, strain HOG1, stronger effect = lower value 0.995 | S. cerevisiae deletion strains, locus YLR221C, strain rsa3, stronger effect = lower value 0.996 | S. cerevisiae deletion strains, locus YLR258W, strain gsy2, stronger effect = lower value 1.01 | S. cerevisiae deletion strains, locus YLR262C, strain YPT6 (second series), stronger effect = lower value 1.02 | S. cerevisiae deletion strains, locus YLR262C, strain YPT6, stronger effect = lower value 1.02 | S. cerevisiae deletion strains, locus YLR268W, strain sec22, stronger effect = lower value 0.989 | S. cerevisiae deletion strains, locus YLR320W, strain mms22, stronger effect = lower value 0.994 | S. cerevisiae deletion strains, locus YLR330W, strain CHS5, stronger effect = lower value 1.01 | S. cerevisiae deletion strains, locus YLR342W, strain FKS1 (second series), stronger effect = lower value 1.03 | S. cerevisiae deletion strains, locus YLR342W, strain FKS1, stronger effect = lower value 1.01 | S. cerevisiae deletion strains, locus YLR357W, strain rsc2, stronger effect = lower value 1.03 | S. cerevisiae deletion strains, locus YLR370C, strain arc18, stronger effect = lower value 1.01 | S. cerevisiae deletion strains, locus YLR371W, strain rom2, stronger effect = lower value 1.01 | S. cerevisiae deletion strains, locus YLR384C, strain iki3, stronger effect = lower value 0.994 | S. cerevisiae deletion strains, locus YLR418C, strain cdc73, stronger effect = lower value 0.977 | S. cerevisiae deletion strains, locus YML016C, strain PPZ1, stronger effect = lower value 1 | S. cerevisiae deletion strains, locus YML032C, strain rad52, stronger effect = lower value 1 | S. cerevisiae deletion strains, locus YML120C, strain ndi1, stronger effect = lower value 1.01 | S. cerevisiae deletion strains, locus YML124C, strain tub3, stronger effect = lower value 1 | S. cerevisiae deletion strains, locus YMR058W, strain fet3, stronger effect = lower value 1.02 | S. cerevisiae deletion strains, locus YMR078C, strain ctf18, stronger effect = lower value 1 | S. cerevisiae deletion strains, locus YMR125W, strain sto1, stronger effect = lower value 1 | S. cerevisiae deletion strains, locus YMR129W, stronger effect = lower value 1.01 | S. cerevisiae deletion strains, locus YMR205C, strain PFK2, stronger effect = lower value 1.01 | S. cerevisiae deletion strains, locus YMR223W, strain ubp8, stronger effect = lower value 1 | S. cerevisiae deletion strains, locus YMR231W, strain pep5, stronger effect = lower value 0.993 | S. cerevisiae deletion strains, locus YMR263W, strain SAP30, stronger effect = lower value 1.02 | S. cerevisiae deletion strains, locus YMR307W, strain GAS1, stronger effect = lower value 1.04 | S. cerevisiae deletion strains, locus YNL067W, strain RPL9B, stronger effect = lower value 1.01 | S. cerevisiae deletion strains, locus YNL071W, strain lat1, stronger effect = lower value 1.02 | S. cerevisiae deletion strains, locus YNL128W, strain TEP1, stronger effect = lower value 1.01 | S. cerevisiae deletion strains, locus YNL153C, strain GIM3, stronger effect = lower value 0.997 | S. cerevisiae deletion strains, locus YNL183C, strain NPR1, stronger effect = lower value 0.932 | S. cerevisiae deletion strains, locus YNL209W, strain ssb2, stronger effect = lower value 1.02 | S. cerevisiae deletion strains, locus YNL233W, strain BNI4, stronger effect = lower value 0.998 | S. cerevisiae deletion strains, locus YNL248C, strain rpa49, stronger effect = lower value 0.999 | S. cerevisiae deletion strains, locus YNL250W, strain rad50, stronger effect = lower value 0.995 | S. cerevisiae deletion strains, locus YNL271C, strain bni1, stronger effect = lower value 1.01 | S. cerevisiae deletion strains, locus YNL298W, strain CLA4, stronger effect = lower value 1.02 | S. cerevisiae deletion strains, locus YNL307C, strain MCK1, stronger effect = lower value 1.01 | S. cerevisiae deletion strains, locus YNL322C, strain KRE1 (second series), stronger effect = lower value 1.01 | S. cerevisiae deletion strains, locus YNL322C, strain KRE1, stronger effect = lower value 1.01 | S. cerevisiae deletion strains, locus YNR049C, strain mso1, stronger effect = lower value 1.01 | S. cerevisiae deletion strains, locus YNR052C, strain pop2, stronger effect = lower value 1 | S. cerevisiae deletion strains, locus YOL006C, strain TOP1, stronger effect = lower value 1.04 | S. cerevisiae deletion strains, locus YOL012C, strain htz1 0.982 | S. cerevisiae deletion strains, locus YOL147C, strain pex11, stronger effect = lower value 1.04 | S. cerevisiae deletion strains, locus YOR001W, strain rrp6, stronger effect = lower value 1.01 | S. cerevisiae deletion strains, locus YOR061W, strain CKA2, stronger effect = lower value 1.01 | S. cerevisiae deletion strains, locus YOR069W, strain VPS5, stronger effect = lower value 0.992 | S. cerevisiae deletion strains, locus YOR070C, strain gyp1, stronger effect = lower value 1.01 | S. cerevisiae deletion strains, locus YOR080W, strain dia2, stronger effect = lower value 1 | S. cerevisiae deletion strains, locus YOR083W, strain WHI5, stronger effect = lower value 0.997 | S. cerevisiae deletion strains, locus YOR106W, strain vam3, stronger effect = lower value 0.997 | S. cerevisiae deletion strains, locus YOR136W, strain idh2, stronger effect = lower value 1 | S. cerevisiae deletion strains, locus YOR144C, strain elg1, stronger effect = lower value 1.01 | S. cerevisiae deletion strains, locus YOR184W, strain ser1, stronger effect = lower value 1.01 | S. cerevisiae deletion strains, locus YOR231W, strain MKK1, stronger effect = lower value 1 | S. cerevisiae deletion strains, locus YOR265W, strain rbl2, stronger effect = lower value 1.01 | S. cerevisiae deletion strains, locus YOR270C, strain vph1, stronger effect = lower value 1.01 | S. cerevisiae deletion strains, locus YOR290C, strain snf2, stronger effect = lower value 1.01 | S. cerevisiae deletion strains, locus YOR316C, strain cot1, stronger effect = lower value 1 | S. cerevisiae deletion strains, locus YPL051W, strain arl3, stronger effect = lower value 1.01 | S. cerevisiae deletion strains, locus YPL055C, strain LGE1, stronger effect = lower value 0.989 | S. cerevisiae deletion strains, locus YPL078C, strain atp4, stronger effect = lower value 1.01 | S. cerevisiae deletion strains, locus YPL106C, strain sse1, stronger effect = lower value 1.02 | S. cerevisiae deletion strains, locus YPL240C, strain hsp82, stronger effect = lower value 0.996 | S. cerevisiae deletion strains, locus YPL241C, strain CIN2, stronger effect = lower value 0.991 | S. cerevisiae deletion strains, locus YPL256C, strain CLN2, stronger effect = lower value 0.991 | S. cerevisiae deletion strains, locus YPR119W, strain clb2, stronger effect = lower value 1.01 | S. cerevisiae deletion strains, locus YPR141C, strain kar3, stronger effect = lower value 0.996 | S. cerevisiae deletion strains, locus YPR163C, strain tif3, stronger effect = lower value 1 | S. cerevisiae deletion strains, locus YPR167C, strain met16, stronger effect = lower value 0.992 | S. cerevisiae deletion strains, strain wtn01, stronger effect = lower value 0.983 | S. cerevisiae strains, strain wild type, stronger effect = lower value 1.01

Source: PubChem BioAssay AID1159580 (chemical genetic matrix, 2015)
